Screens as filed in PubChem.
In the library only some 5.4% were active in any assay of this set; here they are far more common.
Granule exo inh: LAMP-1 surface exposure blockers, TALL-104 cells – cell-based, flow cytometry, MLPCN library, primary screen. TALL-104 LAMP-1 surface exposure; cells stimulated with thapsigargin and PMA. inhibition, % at 10 µM. 360,000 compounds, 0.66% hits. AID 651702, 2012;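 active = inhibition above about 55%, limit read from the data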
SMARCA2 act: SMARCA2 (BRM) function activators, primary screen, cell-based, luminescence, high throughput; MG213 cells, MMTV-luciferase reporter, dexamethasone, overnight; activation, % at 9.1 µM; 370,000 compounds, 1% hits; in the data active = activation above about 7.8%
GASC-1 inh: inhibitors of GASC-1 histone demethylase, primary screen, biochemical, fluorescence, DELFIA europium; 330,000 compounds, 0.069% hits; GST-JMJD2C(1-420) H3K9me3 demethylation; inhibition, % at 2.35 µM;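 active = more than half of a compound's replicate wells show inhibition beyond 50%, single wells judged on their own value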;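 also: signal counts dimethyl H3K9 product captured on neutravidin plate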
Target sequence (Q9H3R0 1-420 limits assumed): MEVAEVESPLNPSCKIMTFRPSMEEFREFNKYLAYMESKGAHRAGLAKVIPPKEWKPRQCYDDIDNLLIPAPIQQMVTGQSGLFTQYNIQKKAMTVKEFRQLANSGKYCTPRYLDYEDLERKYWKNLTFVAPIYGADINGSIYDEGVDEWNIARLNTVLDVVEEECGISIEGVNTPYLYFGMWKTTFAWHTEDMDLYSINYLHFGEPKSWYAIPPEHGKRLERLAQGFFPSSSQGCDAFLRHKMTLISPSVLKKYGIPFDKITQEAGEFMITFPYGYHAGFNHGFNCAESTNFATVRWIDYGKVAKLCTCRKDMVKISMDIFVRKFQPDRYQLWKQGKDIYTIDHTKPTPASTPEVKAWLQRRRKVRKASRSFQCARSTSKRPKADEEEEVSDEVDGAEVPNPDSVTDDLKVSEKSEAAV
M18AAP inhibitor: PfM18AAP inhibitors, malaria aminopeptidase, primary screen, biochemical, QFRET, recombinant enzyme. AID 1822, 2009. M18 aspartyl aminopeptidase (Plasmodium falciparum 3D7). H-Glu-NHMec fluorogenic cleavage. 290,000 compounds, 1.2% hits. inhibition, % at 7.35 µM;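 active = inhibition above the campaign mean inhibition over all tested compounds plus 3 SD, cut at about 28% in these data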
beta cell repl: inducers of MIN6 beta-cell proliferation, primary screen, ATP luminescence, uHTS. proliferation, % at 10 µM. MIN6 cells proliferation, ATPlite luminescence, 48 h; cells starved in 0.2% serum; 100% = growth in 10% serum. 330,000 compounds, 0.29% hits;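 active = compounds whose signal lies at least 3.5 SD above the mean of all wells on their plate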
ALR inh: inhibitors of human ALR sulfhydryl oxidase, primary screen, biochemical, H2O2 detection, HRP-luminol luminescence, single point. purified ALR, DTT oxidation. 290,000 compounds, 3.8% hits. inhibition, % (concentration not given with the values). FAD-linked sulfhydryl oxidase ALR (Homo sapiens), P55789;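 active = mean replicate inhibition above about 79%, with every replicate also reaching it, limit read from the data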
Target sequence (P55789 whole entry, looked up): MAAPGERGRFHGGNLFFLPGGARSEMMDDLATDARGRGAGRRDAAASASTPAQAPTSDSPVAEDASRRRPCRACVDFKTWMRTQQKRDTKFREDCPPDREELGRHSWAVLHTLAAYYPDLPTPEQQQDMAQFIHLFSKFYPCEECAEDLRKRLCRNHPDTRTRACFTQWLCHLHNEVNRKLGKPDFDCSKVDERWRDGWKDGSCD
Of the large screens only hits and unclear results are named; the others gave an inactive call.

Cc1cccc(C)c1OCC(=O)Nc1oc(-c2ccccc2)c(-c2ccccc2)c1C#N	none
Cc1sc(NC(=O)c2ccc(F)cc2)c(CN2CCCCCC2)c1C	none
COc1ccc(/C=N/Nc2ccccn2)cc1OC	ALR inh 99
CCn1c(SCc2ccccc2Cl)nnc1-c1ccccc1OC	none (no result: Granule exo inh, GASC-1 inh, M18AAP inhibitor, beta cell repl, ALR inh)
CN(CCCOC(=O)c1cccs1)C1CN(Cc2cn(Cc3ccccc3Cl)nn2)S(=O)(=O)C1 (configuration not stated)	none (no result: Granule exo inh, GASC-1 inh, M18AAP inhibitor, beta cell repl, ALR inh)
Cc1nnc(SCC(=O)Nc2nc(-c3ccc(F)cc3)cs2)[nH]c1=O	ALR inh 99
Cc1ccccc1S(=O)(=O)NC1OC(=O)C(Cl)=C1Cl (configuration not stated)	none (no result: GASC-1 inh)
Cc1cc(/C=N/NC(=O)c2cc3ccccc3o2)c(C)n1C	M18AAP inhibitor 30
CC1(C)OC(=O)C(=CNCCc2ccc(O)cc2)C(=O)O1	ALR inh 88.3
COCC(=O)N(Cc1ccccc1)c1ccccc1C(=O)Nc1cc(OC)ccc1OC	none (no result: Granule exo inh, GASC-1 inh, M18AAP inhibitor, beta cell repl, ALR inh)
COc1ccc(N2CCN(CC(O)COc3ccc4c(c3)CCC4)CC2)cc1 (configuration not stated)	ALR inh 96.6
N#Cc1sc2nc(N3CCCCC3)c3c(c2c1N)CCCC3	ALR inh 98
COc1cccc(NC(=O)CSc2nnc(-c3ccco3)c(-c3ccco3)n2)c1	ALR inh 98.8
O=C(O)c1ccc(N=c2oc3cc(O)ccc3cc2C(=O)NCc2ccccc2)cc1	ALR inh 89.7
c1ccc(C2Nc3cccc4cccc(c34)N2)cc1	none
C=C(C)C(=O)Nc1cccc(C2=NOC3(C2)C[C@@H](C(N)=O)N(C(=O)c2cc([N+](=O)[O-])cc([N+](=O)[O-])c2)C3)c1 (some centres not stated)	Granule exo inh 64 (no result: M18AAP inhibitor, ALR inh)
Cc1ccc(-n2c(SCC(=O)Nc3ccc(S(=O)(=O)Nc4cc(C)nc(C)n4)cc3)nnc2-c2cccs2)cc1	none (no result: Granule exo inh, GASC-1 inh, M18AAP inhibitor, beta cell repl, ALR inh)
O=C(NCc1ccccc1)[C@@H]1CCCN1C(=O)[C@H]1CCCN1C(=O)c1cccc2ccccc12	none (no result: Granule exo inh, GASC-1 inh, M18AAP inhibitor, beta cell repl, ALR inh)
CC(=O)c1ccccc1NC(=O)CSc1n[nH]c(=O)n1C1CC1	none (no result: M18AAP inhibitor)
O=C1NN(c2ccccc2)C(=O)/C1=C/c1coc2ccccc2c1=O	ALR inh 97
c1ccc2c(c1)nnn2CNc1nccs1	ALR inh 99
Cc1cc(Nc2ccccc2)n(CCOC(=O)COc2ccccc2)n1	ALR inh 98.1
Cc1ccc(N2C(=O)C3C(C2=O)N2CCCN2C3c2ccccc2)cc1C (configuration not stated)	none
O=Cc1c(Sc2ccccc2)nc2ccccn2c1=O	ALR inh 98
CCn1c(COc2ccc(C)cc2)nnc1SCC(=O)Nc1ccc(C(=O)OC)cc1	none (no result: Granule exo inh, GASC-1 inh, M18AAP inhibitor, beta cell repl, ALR inh)
CCOc1cccc(-c2nnc(SCC(=O)Nc3ccc4c(c3)OCO4)n2N)c1	none (no result: Granule exo inh, GASC-1 inh, M18AAP inhibitor, beta cell repl, ALR inh)
CN(C(=O)[C@H]1O[C@@H](n2cnc3c(=O)[nH]c(N)nc32)[C@H](O)[C@@H]1O)C1CCCCC1	none (no result: Granule exo inh, GASC-1 inh, M18AAP inhibitor, beta cell repl, ALR inh)
Cc1ccc(Nc2c(-c3ccccc3O)nc3ncccn23)cc1	ALR inh 98
Cc1noc(C)c1S(=O)(=O)NCCCN1CCN(Cc2ccccc2)CC1	none (no result: Granule exo inh, SMARCA2 act)
CCOC(=O)N1CCN(C(=O)C[C@H]2C[C@@]3(C(=O)OC)C(=C[C@H](C(C)C)O[C@@H]3C3CC3)N(Cc3ccc4c(c3)OCO4)C2=O)CC1	none (no result: Granule exo inh, GASC-1 inh, M18AAP inhibitor, beta cell repl, ALR inh)
O[C@H](COc1ccccc1)CN1CCC(C(O)(c2ccccc2)c2ccccc2)CC1	none (no result: Granule exo inh, GASC-1 inh, M18AAP inhibitor, beta cell repl, ALR inh)
CCN(CC)c1ccc(/C=C2\SC(N)=NC2=O)cc1	ALR inh 99
CN(C)c1cccc(/C=C2\CC3(OC(=O)c4ccc(Cl)cc4)CCCN2C3)c1 (configuration not stated)	none (no result: Granule exo inh, GASC-1 inh, M18AAP inhibitor, beta cell repl, ALR inh)
O=C(OCCN1CCN(C2CN(Cc3cn(Cc4cccc(F)c4)nn3)S(=O)(=O)C2)CC1)c1cc2ccccc2o1 (configuration not stated)	none (no result: Granule exo inh, GASC-1 inh, M18AAP inhibitor, beta cell repl, ALR inh)
COc1ccc(-c2cc(C(F)(F)F)nc(S(C)(=O)=O)n2)cc1	none (no result: ALR inh)
CCOC(=O)c1ccccc1NC(=O)COc1ccccc1	ALR inh 97.0
O=C1CC(N2CCN(c3ccc(O)cc3)CC2)C(=O)N1Cc1cccs1 (configuration not stated)	ALR inh 99
COc1cc(OC)c(C2CC(=O)N3CN(C)CSC3=C2C#N)cc1OC (configuration not stated)	none
Cn1nnnc1NCc1ccc(Cl)cc1	none (no result: ALR inh)
O=C(CSC1CC(=O)N(c2ccc(C(=O)O)cc2)C1=O)Nc1ccc2ccccc2c1 (configuration not stated)	ALR inh 100
COc1ccccc1/C=C1/C(=O)ON=C1C	ALR inh 98
O=C(CSc1nccn1-c1cccc(Cl)c1)Nc1ccc2c(c1)OCCO2	ALR inh 99
CCOC(=O)N[C@H](C(=O)N1CCC[C@H]1C(=O)NCc1ccccc1)C(C)C	none (no result: Granule exo inh, GASC-1 inh, M18AAP inhibitor, beta cell repl, ALR inh)
O=NN(CC(=O)NN=CC=Cc1ccccc1)CC(=O)NN=CC=Cc1ccccc1	none (no result: GASC-1 inh, M18AAP inhibitor, beta cell repl, ALR inh)
Cc1ccc(Nc2n[nH]c(=S)s2)cc1C	none (no result: GASC-1 inh, M18AAP inhibitor, beta cell repl, ALR inh)
CCN(CC)c1ccc(CN2CCC(C(=O)NCc3ccc(C)cc3)CC2)cc1	ALR inh 82
CC(=O)OCCNc1cc(Sc2nc3ccccc3[nH]2)c2nonc2c1[N+](=O)[O-]	ALR inh 95.8 (no result: beta cell repl)
CC(=O)SC1CC(=O)N(c2ccc(C(C)(C)C)cc2)C1=O (configuration not stated)	ALR inh 98.0
CC(=O)NS(=O)(=O)c1ccc(N=c2ssc3c2-c2cc(C)c(C)cc2NC3(C)C)cc1	ALR inh 99
Cc1cccc(NCc2nc3ccccc3n2C)c1	none
Cc1ccc(N2C(=O)CS(=O)C(c3ccccc3)C2=O)cc1C (configuration not stated)	ALR inh 98
Cc1ccc(NC(=O)CNc2cccc(S(=O)(=O)N3CCOCC3)c2)cc1F	none (no result: M18AAP inhibitor, ALR inh)
Cn1c(=O)c2[nH]c(Nc3ccccc3)nc2n(C)c1=O	ALR inh 89
COc1ccc(S(=O)(=O)Nc2nc3ccccc3nc2Nc2cccc(C(=O)O)c2)cc1	ALR inh 98
COc1ccc(C(=O)/C(C#N)=N/Nc2ccc([N+](=O)[O-])cc2)cc1	none (no result: GASC-1 inh)
CC(C)(C)[C@@H]1COC(=O)[C@H](Cc2ccc(F)cc2)CC/C=C\C[C@@H](CC(=O)N(CCO)Cc2ccccc2)C(=O)N1	none (no result: M18AAP inhibitor)
CCOc1cc(/C=N/Nc2nc3ccccc3[nH]2)cc(Br)c1OCC(=O)N(C)C	ALR inh 98
